# Source: PubChem BioAssay
# GluA2 TARP mod: GluA2-stargazin AMPA receptor complex modulation; HEK293 GluA2+stargazin, membrane potential dye (FDSS), glutamate EC50; hits were called plate by plate, in both directions; calls only at 30 µM; 40,000 compounds, 3.5% hits; AID 1259245;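 active = any of four per-well response measures lying three or more SD from its plate-wide compound average, in either direction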
# GIRK2 act: GIRK2 channel activators by thallium flux; activation (% efficacy), % for hits at 37.5 µM; HEK293 GIRK2/NPY4 cells, thallium flux fluorescence; 34,000 tested, under 10 active; P48051;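 active = primary screen hit, no activity in plain HEK293 cells, and in GIRK2-only cells above 5% efficacy rising with concentration; inactive = the rest, including fluorescent compounds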;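 note: efficacy is normalized control-subtracted fluorescence 15 s after thallium addition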
# Calls only; n = inactive; x = no result shown; + = active, no number. Shown is part of a subset that was picked to be rich in hits.
SMILES,GluA2 TARP mod,GIRK2 act
COc1ccc(-c2cc(CC(=O)Nc3ccc(F)c(F)c3F)no2)cc1OC,n,n
COCCn1cnc2c(-c3ccccc3)cn(CC(=O)Nc3cc(OC)ccc3OC)c2c1=O,n,n
CS(=O)(=O)N1CCCC1C(=O)Nc1sccc1C#N (stereo not given),n,n
Cc1c(Cl)ccc2sc(N(CCCN(C)C)C(=O)c3ccn(C)n3)nc12,n,n
CC(=O)NCCc1nc2ccccc2n1Cc1c(C)cc(C)cc1C,n,n
O=C(NCc1ccsc1)c1cccc(C(F)(F)F)c1,+,n
OCCCc1nc2ccccc2n1Cc1ccc(F)cc1,n,x
COc1ccc(S(=O)(=O)N2CCCc3cc(NS(=O)(=O)c4ccccc4)ccc32)cc1,n,x
O=C(Nc1c2c(nn1-c1ccc(Cl)cc1)CSC2)C(=O)NC1CCCCC1,n,n
COCCn1nc(-c2ccc(Cl)cc2)ccc1=O,n,n
COc1cccc(COC(=O)c2nnn(-c3ccc(C)cc3)c2C)c1,+,x
Cc1nnsc1C(=O)N1CCC(CNC(=O)Nc2cccc(Cl)c2)CC1,+,n
CC(C)n1c(=O)c2nscc2n(CC(=O)Nc2ccc(Br)cc2)c1=O,+,n
COc1ccc(N2CCN(c3nc4c(c(=O)[nH]c(=O)n4C)n3CCCOc3ccccc3)CC2)cc1,n,x
C=CCN1C(=O)SC(CC(=O)Nc2ccc([N+](=O)[O-])cc2)C1=O (stereo not given),+,n
CCCS(=O)(=O)N1CCN(c2ccc3nnc(C4CC4)n3n2)CC1,n,n
Cc1cccc(C)c1NC(=O)CSc1nnc(CCn2ccc(=O)[nH]c2=O)o1,n,n
COCCCNC(=O)C(=O)Nc1c2c(nn1C(C)(C)C)CSC2,n,n
CC1CN(C(=O)CSc2ccnc3c2c(=O)n(C)c(=O)n3C)CC(C)O1 (stereo not given),+,n
Cc1ccc(C)c(Cn2nc(-c3ccc(Cl)cc3)ccc2=O)c1,n,n
CCCNC(=O)CSc1cc(N2CCOCC2)ncn1,n,n
Cc1cc(C)c(C)c(OCC(O)CN2CC(C)CC(C)C2)c1 (stereo not given),+,n
CCOC(=O)C(C)Sc1nnc(N2CCN(c3ccc(F)cc3)CC2)s1 (stereo not given),n,n
CCOc1cc(C(=O)NCC2COC3(CCCCC3)O2)cc(OCC)c1OCC (stereo not given),n,n
COc1cc(S(=O)(=O)Nc2ccc(-c3cn4cccc(C)c4n3)cc2)c(OC)cc1C,+,x
SMILES,GluA2 TARP mod,GIRK2 act
O=S(=O)(c1ccc(F)cc1)N1CCN(c2ccc3nnc(-c4ccco4)n3n2)CC1,+,n
COc1ccc(CC(=O)N2CCN(c3cc(OC(C)C)nc(C)n3)CC2)cc1,n,n
O=S(=O)(Nc1ccc2c(c1)N(S(=O)(=O)c1ccccc1)CCC2)c1ccc(F)cc1,n,x
CC(=O)Nc1ccc(NC(=O)c2ccc3c(c2)CC(c2ccc(C)cc2)OC3=O)cc1 (stereo not given),n,x
CN(C)C(CNC(=O)c1c(F)cccc1Cl)c1cn(C)c2ccccc12 (stereo not given),x,n
CC1Cc2c(NC(=O)c3cc(-c4cccs4)[nH]n3)nn(C)c2NC1=O (stereo not given),n,n
Cc1ccc(=O)n(CC(=O)N2CCN(c3ccc(-c4cccnc4)nn3)CC2)n1,n,n
O=C(c1ccc([N+](=O)[O-])cc1)N(Cc1ccncc1)c1nc2ccc(F)cc2s1,+,n
CCc1cc(S(=O)(=O)N2CCN=C2c2ccccc2)ccc1OC,+,n
COc1cc2cc(CNc3ccccc3)c(=O)n(CC(=O)Nc3ccc(C)c(Cl)c3)c2cc1OC,n,x
COc1ccc(OC)c(S(=O)(=O)Nc2ccc(-c3cn4ccccc4n3)cc2)c1,n,x
CN1CCN(C(CNC(=O)C(=O)Nc2ccc(C(F)(F)F)cc2)c2cccn2C)CC1 (stereo not given),n,n
COc1cc2cc(CNc3ccccc3)c(=O)n(CC(=O)Nc3cccc(Cl)c3C)c2cc1OC,+,x
COc1cc(/C=C2\SC(=S)N(c3ccccc3Br)C2=O)ccc1O,+,x
CSc1ccc2nc(N3CCN(C(=O)c4cc(C)no4)CC3)sc2c1,n,n
COc1cc2cc(CNc3ccc(C)cc3)c(=O)n(CC(=O)Nc3cccc(Cl)c3)c2cc1OC,n,n
CS(=O)(=O)c1ccc2nc(NC(=O)c3ccc(=O)n(Cc4ccc(Cl)cc4)c3)sc2c1,+,n
O=C(c1cc2ccccc2oc1=O)N1CCN(c2ncnc3c2nnn3-c2ccc(Cl)cc2)CC1,n,x
CC(=O)c1cc(C(=O)OCC(=O)Nc2cccc(Cl)c2)c2ccccn12,n,x
O=C(Nc1nc2ccc([N+](=O)[O-])cc2s1)c1ccc(=O)n(Cc2ccccc2)c1,+,n
Cc1ccc(C)c(NC(=O)Cn2c(=O)c(CNc3ccccc3)cc3cc4c(cc32)OCCO4)c1,+,n
CC1(C)CC2CC(C)(CN2Cc2c(O)ccc3ccccc23)C1 (stereo not given),+,x
Cn1c(=O)c2c(SCC(N)=O)ccnc2n(C)c1=O,+,x
CCC1CCCCN1S(=O)(=O)c1cc(C)c(Br)cc1C (stereo not given),n,x
O=C(Nc1nc(-c2ccncc2)cs1)C1CCN(S(=O)(=O)c2cccs2)CC1,+,x
SMILES,GluA2 TARP mod,GIRK2 act
CS(=O)(=O)N1CCCCC1C(=O)Nc1sccc1C#N (stereo not given),n,n
CCOCCn1c(=O)c2c(nc3n(C4CCCCC4)c(C)c(C)n23)n(C)c1=O,n,x
COc1ccc2nc(N(CCN3CCOCC3)C(=O)c3ccc4c(c3)OCCO4)sc2c1,+,x
CN1CCN(CC(O)COCCOc2ccc(Br)cc2)CC1 (stereo not given),n,n
Cc1ccc(N2C(=O)CCS2(=O)=O)cc1S(=O)(=O)NCCc1c[nH]c2ccccc12,n,n
CCOc1ccc2ccccc2c1C(=O)NCC1COC2(CCCCC2)O1 (stereo not given),+,n
O=C(Nc1ccc(OC(F)(F)F)cc1)C(=O)NC1CCCC1,n,x
Cc1c(Cl)ccc2sc(NCCCN(C)C)nc12,n,n
CC(=O)Nc1ccc(S(=O)(=O)Nc2ccc3c(c2)N(C(=O)C2CC2)CC3)cc1,n,n
COc1cccc(COc2coc(C(=O)Nc3nc4ccc(Cl)cc4s3)cc2=O)c1,n,n
O=C(CSc1nc(=O)n(CC2CCCO2)c2c1CCC2)Nc1nccs1 (stereo not given),n,n
COc1ccccc1NC(=O)CSc1c(C)cnc2c1c(=O)n(C)c(=O)n2C,n,n
CCOc1cccc2sc(N(Cc3ccncc3)C(=O)c3ccc(S(=O)(=O)N(C)C)cc3)nc12,x,n
COc1ccc(S(=O)(=O)NCC2CCN(C3CCCC3)CC2)cc1OC,n,n
Cc1nc2ccc(NC(=O)c3ccc(S(=O)(=O)C(C)C)cc3)cc2s1,+,x
CC(C)NC(=O)Cn1cc(-c2nc(-c3cnccn3)no2)ccc1=O,n,n
Cc1ccc(NC(=O)C(=O)NCCN2CCOCC2)cc1C,n,n
COc1ccc(C(CNC(=O)C(=O)NC2CCCC2)N2CCOCC2)cc1 (stereo not given),n,n
CCc1cnc2c(c1SCC(=O)N1CCN(c3ccccc3)CC1)c(=O)n(C)c(=O)n2C,n,n
CCCN1C(=O)C2C(c3cccs3)NN(Cc3ccccc3)C2C1=O (stereo not given),n,x
COc1ccc(S(=O)(=O)N2CCCc3cc(NS(=O)(=O)c4cccc(C)c4)ccc32)cc1,+,x
Cc1cc(C)cc(-n2ncc3c2ncn2nc(-c4ccco4)nc32)c1,n,n
COc1ccc(CCS(=O)(=O)NCC2CCN(C(=O)c3ccccc3F)CC2)cc1,+,n
COc1ccc(C(CNC(=O)C2CCCCC2)N2CCOCC2)cc1 (stereo not given),+,x
